Source: the supplement of paper PMC12282887
± gives the standard deviation of the averaged measurements.

Columns and labels:
Test in all cases: promoter activity interaction Z-score (Lux/OD deviation from empty-vector control); higher = stronger promoter induction by the compound
[1] = system: E. coli BW25113 ompFp lux reporter
Summary of the method: (§1)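 At 37°C, E. coli BW25113 reporter cultures in 40 µl LB Lennox in 384-well plates were read for OD600 and luminescence every 30 min for 12 h. Windows were 0–8 h for wild type and 1–9 h for deletion strains, and wells under 10% of the median growth value were removed. The score is the Z-transformed residual of growth-normalised luminescence against a control fit.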

[2] = system: E. coli BW25113 robp lux reporter
Summary of the method: as §1

[3] = system: E. coli BW25113 soxSp lux reporter
Summary of the method: as §1

[4] = system: E. coli BW25113 tolCp lux reporter
Summary of the method: as §1

[5] = 0.005 µg/ml, genetic background: wild type
[6] = 0.005 µg/ml, genetic background: ΔmarA
[7] = 0.005 µg/ml, genetic background: Δrob
[8] = 0.005 µg/ml, genetic background: ΔsoxS
[9] = 0.0099 µg/ml, genetic background: wild type
[10] = 0.0012 µg/ml, genetic background: wild type
[11] = 0.0012 µg/ml, genetic background: ΔmarA
[12] = 0.0012 µg/ml, genetic background: Δrob
[13] = 0.0012 µg/ml, genetic background: ΔsoxS
[14] = 0.0025 µg/ml, genetic background: wild type
[15] = 0.0025 µg/ml, genetic background: ΔmarA
[16] = 0.0025 µg/ml, genetic background: Δrob
[17] = 0.0025 µg/ml, genetic background: ΔsoxS
[18] = 0.0099 µg/ml, genetic background: ΔmarA
[19] = 0.0099 µg/ml, genetic background: Δrob
[20] = 0.0099 µg/ml, genetic background: ΔsoxS

## O=C(O)c1cn(C2CC2)c2cc(N3CCNCC3)c(F)cc2c1=O [Ciprofloxacin]
[1]; [5]
  promoter activity interaction Z-score: -0.511 ± 0.028
[1]; [6]
  promoter activity interaction Z-score: -0.0342 ± 0.14
[1]; [7]
  promoter activity interaction Z-score: -0.495 ± 0.56
[1]; [8]
  promoter activity interaction Z-score: -0.279 ± 0.43
[1]; [9]
  promoter activity interaction Z-score: -0.587 ± 0.72
[2]; [10]
  promoter activity interaction Z-score: 0.0678 ± 0.12
[2]; [11]
  promoter activity interaction Z-score: 0.253 ± 0.13
[2]; [12]
  promoter activity interaction Z-score: 0.0957 ± 0.66
[2]; [13]
  promoter activity interaction Z-score: 1.22 ± 0.77
[2]; [14]
  promoter activity interaction Z-score: 0.3 ± 0.26
[2]; [15]
  promoter activity interaction Z-score: -0.0277 ± 0.16
[2]; [16]
  promoter activity interaction Z-score: 0.0548 ± 0.78
[2]; [17]
  promoter activity interaction Z-score: 1.24 ± 1.1
[2]; [5]
  promoter activity interaction Z-score: 0.247 ± 0.46
[2]; [6]
  promoter activity interaction Z-score: 0.267 ± 0.41
[2]; [7]
  promoter activity interaction Z-score: -0.0594 ± 0.79
[2]; [8]
  promoter activity interaction Z-score: 0.171 ± 0.16
[2]; [9]
  promoter activity interaction Z-score: -0.624 ± 0.76
[2]; [18]
  promoter activity interaction Z-score: -0.611
[3]; [10]
  promoter activity interaction Z-score: -0.0335 ± 0.15
[3]; [11]
  promoter activity interaction Z-score: 0.12 ± 0.047
[3]; [12]
  promoter activity interaction Z-score: 0.0163 ± 0.22
[3]; [13]
  promoter activity interaction Z-score: 0.466 ± 0.26
[3]; [14]
  promoter activity interaction Z-score: -0.17 ± 0.048
[3]; [15]
  promoter activity interaction Z-score: 0.0948 ± 0.18
[3]; [16]
  promoter activity interaction Z-score: -0.0974 ± 0.25
[3]; [17]
  promoter activity interaction Z-score: 0.326 ± 0.014
[3]; [5]
  promoter activity interaction Z-score: 0.14 ± 0.19
[3]; [6]
  promoter activity interaction Z-score: 0.125 ± 0.098
[3]; [7]
  promoter activity interaction Z-score: 0.0524 ± 0.27
[3]; [8]
  promoter activity interaction Z-score: 0.682 ± 0.7
[3]; [9]
  promoter activity interaction Z-score: 0.127 ± 0.063
[3]; [18]
  promoter activity interaction Z-score: 0.0874 ± 0.13
[3]; [19]
  promoter activity interaction Z-score: -0.378 ± 0.17
[3]; [20]
  promoter activity interaction Z-score: 3.89 ± 2.3
[4]; [10]
  promoter activity interaction Z-score: 0.3 ± 0.42
[4]; [11]
  promoter activity interaction Z-score: 0.215 ± 0.83
[4]; [12]
  promoter activity interaction Z-score: -0.563 ± 1
[4]; [13]
  promoter activity interaction Z-score: 0.363 ± 0.45
[4]; [14]
  promoter activity interaction Z-score: 0.307 ± 0.13
[4]; [15]
  promoter activity interaction Z-score: -0.633 ± 0.058
[4]; [16]
  promoter activity interaction Z-score: -0.452 ± 0.41
[4]; [17]
  promoter activity interaction Z-score: 0.599 ± 0.74
[4]; [5]
  promoter activity interaction Z-score: 0.224 ± 0.038
[4]; [6]
  promoter activity interaction Z-score: 0.452 ± 0.24
[4]; [7]
  promoter activity interaction Z-score: -0.267 ± 1.4
[4]; [8]
  promoter activity interaction Z-score: 0.965 ± 0.61
[4]; [9]
  promoter activity interaction Z-score: -0.238 ± 0.84
[4]; [18]
  promoter activity interaction Z-score: 0.207 ± 0.2
[4]; [19]
  promoter activity interaction Z-score: -2.22 ± 0.97
[4]; [20]
  promoter activity interaction Z-score: 1.85 ± 0.19
